Assay results published in the supplement of paper PMC10849652.
Targets with a hit are over-represented here; the source holds about 7,900 in all. About 0.6% of all pairs of compound and target were hits.

Compound: C[C@H](Nc1ncnc2nc[nH]c12)c1cc2cccc(Cl)c2c(=O)n1-c1ccccc1 [duvelisib]
Assay: log2 fold change, soluble protein after heating vs DMSO (PISA); higher = thermal stabilisation; K562 cells, 10 uM, 30 min; active = over 0.2 and 3.5 SD of the protein, either way, in both replicates (recomputed)
Method in brief: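 K562 cells at 2×10^6 cells/mL were treated with 10 μM compound for 30 min. Aliquots were heated for 3 min across 48°C-58°C, pooled, and extracted in PBS with 0.5% NP-40 at 4°C; soluble protein was the supernatant after 21,000xg for 90 min. Soluble protein was quantified by TMTpro 16plex LC-MS/MS with channel sums equalised, and reported as log2 fold change in thermal stability against DMSO controls, with values from duplicates.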

Sequence of UniProt P60033 (P60033 whole entry, looked up): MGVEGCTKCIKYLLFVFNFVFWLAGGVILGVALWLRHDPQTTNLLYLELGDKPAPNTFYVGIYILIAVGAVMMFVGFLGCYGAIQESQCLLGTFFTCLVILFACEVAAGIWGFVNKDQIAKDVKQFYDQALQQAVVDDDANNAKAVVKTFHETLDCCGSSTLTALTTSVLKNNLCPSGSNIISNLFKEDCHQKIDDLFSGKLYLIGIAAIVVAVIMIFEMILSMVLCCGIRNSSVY
Sequence of UniProt Q96CF2 (Q96CF2 whole entry, looked up): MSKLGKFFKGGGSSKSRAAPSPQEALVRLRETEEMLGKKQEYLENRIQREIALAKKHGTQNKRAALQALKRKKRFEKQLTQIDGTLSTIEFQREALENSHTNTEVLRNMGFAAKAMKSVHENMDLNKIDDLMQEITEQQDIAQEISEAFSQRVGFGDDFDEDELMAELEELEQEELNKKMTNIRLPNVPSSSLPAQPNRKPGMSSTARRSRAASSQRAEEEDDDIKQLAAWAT
Sequence of UniProt Q96KP4 (Q96KP4 whole entry, looked up): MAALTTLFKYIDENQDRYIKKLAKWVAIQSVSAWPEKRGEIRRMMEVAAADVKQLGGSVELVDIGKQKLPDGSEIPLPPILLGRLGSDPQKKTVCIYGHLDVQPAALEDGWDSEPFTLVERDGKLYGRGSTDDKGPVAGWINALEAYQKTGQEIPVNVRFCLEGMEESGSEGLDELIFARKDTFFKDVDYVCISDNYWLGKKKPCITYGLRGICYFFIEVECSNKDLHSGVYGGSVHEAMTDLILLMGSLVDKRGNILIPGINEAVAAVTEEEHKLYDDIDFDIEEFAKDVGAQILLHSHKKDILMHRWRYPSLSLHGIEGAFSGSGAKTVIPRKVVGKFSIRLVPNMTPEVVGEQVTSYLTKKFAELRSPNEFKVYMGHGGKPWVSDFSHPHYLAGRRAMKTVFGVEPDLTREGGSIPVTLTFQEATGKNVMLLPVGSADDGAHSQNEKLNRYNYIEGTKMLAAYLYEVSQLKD
Sequence of UniProt O95628 (O95628 whole entry, looked up): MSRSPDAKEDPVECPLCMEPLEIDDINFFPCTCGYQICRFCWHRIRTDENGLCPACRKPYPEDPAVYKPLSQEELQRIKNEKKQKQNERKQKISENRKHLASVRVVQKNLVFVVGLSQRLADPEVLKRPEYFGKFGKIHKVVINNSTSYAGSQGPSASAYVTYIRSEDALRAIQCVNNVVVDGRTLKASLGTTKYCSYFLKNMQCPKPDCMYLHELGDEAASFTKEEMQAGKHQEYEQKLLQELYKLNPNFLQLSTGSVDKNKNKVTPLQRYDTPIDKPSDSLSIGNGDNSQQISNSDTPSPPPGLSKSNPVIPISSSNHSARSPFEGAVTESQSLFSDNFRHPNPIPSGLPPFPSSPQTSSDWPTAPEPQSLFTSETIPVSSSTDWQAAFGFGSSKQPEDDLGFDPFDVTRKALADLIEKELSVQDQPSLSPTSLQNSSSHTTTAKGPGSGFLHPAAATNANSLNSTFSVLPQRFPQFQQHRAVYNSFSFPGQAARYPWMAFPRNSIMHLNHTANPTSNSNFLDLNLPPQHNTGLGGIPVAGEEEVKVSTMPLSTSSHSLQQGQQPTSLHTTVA
Sequence of UniProt P45973 (P45973 whole entry, looked up): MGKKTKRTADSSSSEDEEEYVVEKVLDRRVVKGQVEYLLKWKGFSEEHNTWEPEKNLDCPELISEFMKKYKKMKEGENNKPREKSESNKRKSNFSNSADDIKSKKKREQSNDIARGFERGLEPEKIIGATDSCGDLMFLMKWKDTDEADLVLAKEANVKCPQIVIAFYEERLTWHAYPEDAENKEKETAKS
Sequence of UniProt O95319 (O95319 whole entry, looked up): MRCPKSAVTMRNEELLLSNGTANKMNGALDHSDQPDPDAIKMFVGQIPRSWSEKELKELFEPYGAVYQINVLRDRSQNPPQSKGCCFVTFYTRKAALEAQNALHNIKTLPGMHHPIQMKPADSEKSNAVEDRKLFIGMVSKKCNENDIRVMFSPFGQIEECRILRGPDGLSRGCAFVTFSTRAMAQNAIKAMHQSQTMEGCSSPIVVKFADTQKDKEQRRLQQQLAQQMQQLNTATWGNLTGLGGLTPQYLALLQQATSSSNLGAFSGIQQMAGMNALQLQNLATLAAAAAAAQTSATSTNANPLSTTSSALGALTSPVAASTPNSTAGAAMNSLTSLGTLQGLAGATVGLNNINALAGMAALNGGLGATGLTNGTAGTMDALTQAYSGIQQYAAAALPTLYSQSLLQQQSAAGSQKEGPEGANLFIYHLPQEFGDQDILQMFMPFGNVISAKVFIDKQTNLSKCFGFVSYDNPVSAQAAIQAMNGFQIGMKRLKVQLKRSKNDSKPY
Sequence of UniProt P41208 (P41208 whole entry, looked up): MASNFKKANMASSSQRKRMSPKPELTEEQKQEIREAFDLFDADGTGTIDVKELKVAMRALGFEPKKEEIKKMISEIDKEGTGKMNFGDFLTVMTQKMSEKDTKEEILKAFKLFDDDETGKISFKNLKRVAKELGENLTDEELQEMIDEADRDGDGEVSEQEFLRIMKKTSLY
Sequence of UniProt P16152 (P16152 whole entry, looked up): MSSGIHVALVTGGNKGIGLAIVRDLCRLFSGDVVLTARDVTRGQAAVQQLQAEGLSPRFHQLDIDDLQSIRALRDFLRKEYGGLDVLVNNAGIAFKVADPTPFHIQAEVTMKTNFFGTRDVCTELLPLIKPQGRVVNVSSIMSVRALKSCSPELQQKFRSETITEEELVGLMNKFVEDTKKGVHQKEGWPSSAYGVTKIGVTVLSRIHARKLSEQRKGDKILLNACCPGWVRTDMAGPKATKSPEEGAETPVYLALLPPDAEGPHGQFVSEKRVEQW
Sequence of UniProt P67870 (P67870 whole entry, looked up): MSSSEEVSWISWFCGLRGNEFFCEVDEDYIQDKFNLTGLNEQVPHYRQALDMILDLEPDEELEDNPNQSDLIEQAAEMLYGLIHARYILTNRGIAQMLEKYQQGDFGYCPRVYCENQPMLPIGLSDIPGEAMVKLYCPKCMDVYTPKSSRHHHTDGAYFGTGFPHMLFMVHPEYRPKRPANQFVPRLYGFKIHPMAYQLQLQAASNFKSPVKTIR
Sequence of UniProt Q14839 (Q14839 whole entry, looked up): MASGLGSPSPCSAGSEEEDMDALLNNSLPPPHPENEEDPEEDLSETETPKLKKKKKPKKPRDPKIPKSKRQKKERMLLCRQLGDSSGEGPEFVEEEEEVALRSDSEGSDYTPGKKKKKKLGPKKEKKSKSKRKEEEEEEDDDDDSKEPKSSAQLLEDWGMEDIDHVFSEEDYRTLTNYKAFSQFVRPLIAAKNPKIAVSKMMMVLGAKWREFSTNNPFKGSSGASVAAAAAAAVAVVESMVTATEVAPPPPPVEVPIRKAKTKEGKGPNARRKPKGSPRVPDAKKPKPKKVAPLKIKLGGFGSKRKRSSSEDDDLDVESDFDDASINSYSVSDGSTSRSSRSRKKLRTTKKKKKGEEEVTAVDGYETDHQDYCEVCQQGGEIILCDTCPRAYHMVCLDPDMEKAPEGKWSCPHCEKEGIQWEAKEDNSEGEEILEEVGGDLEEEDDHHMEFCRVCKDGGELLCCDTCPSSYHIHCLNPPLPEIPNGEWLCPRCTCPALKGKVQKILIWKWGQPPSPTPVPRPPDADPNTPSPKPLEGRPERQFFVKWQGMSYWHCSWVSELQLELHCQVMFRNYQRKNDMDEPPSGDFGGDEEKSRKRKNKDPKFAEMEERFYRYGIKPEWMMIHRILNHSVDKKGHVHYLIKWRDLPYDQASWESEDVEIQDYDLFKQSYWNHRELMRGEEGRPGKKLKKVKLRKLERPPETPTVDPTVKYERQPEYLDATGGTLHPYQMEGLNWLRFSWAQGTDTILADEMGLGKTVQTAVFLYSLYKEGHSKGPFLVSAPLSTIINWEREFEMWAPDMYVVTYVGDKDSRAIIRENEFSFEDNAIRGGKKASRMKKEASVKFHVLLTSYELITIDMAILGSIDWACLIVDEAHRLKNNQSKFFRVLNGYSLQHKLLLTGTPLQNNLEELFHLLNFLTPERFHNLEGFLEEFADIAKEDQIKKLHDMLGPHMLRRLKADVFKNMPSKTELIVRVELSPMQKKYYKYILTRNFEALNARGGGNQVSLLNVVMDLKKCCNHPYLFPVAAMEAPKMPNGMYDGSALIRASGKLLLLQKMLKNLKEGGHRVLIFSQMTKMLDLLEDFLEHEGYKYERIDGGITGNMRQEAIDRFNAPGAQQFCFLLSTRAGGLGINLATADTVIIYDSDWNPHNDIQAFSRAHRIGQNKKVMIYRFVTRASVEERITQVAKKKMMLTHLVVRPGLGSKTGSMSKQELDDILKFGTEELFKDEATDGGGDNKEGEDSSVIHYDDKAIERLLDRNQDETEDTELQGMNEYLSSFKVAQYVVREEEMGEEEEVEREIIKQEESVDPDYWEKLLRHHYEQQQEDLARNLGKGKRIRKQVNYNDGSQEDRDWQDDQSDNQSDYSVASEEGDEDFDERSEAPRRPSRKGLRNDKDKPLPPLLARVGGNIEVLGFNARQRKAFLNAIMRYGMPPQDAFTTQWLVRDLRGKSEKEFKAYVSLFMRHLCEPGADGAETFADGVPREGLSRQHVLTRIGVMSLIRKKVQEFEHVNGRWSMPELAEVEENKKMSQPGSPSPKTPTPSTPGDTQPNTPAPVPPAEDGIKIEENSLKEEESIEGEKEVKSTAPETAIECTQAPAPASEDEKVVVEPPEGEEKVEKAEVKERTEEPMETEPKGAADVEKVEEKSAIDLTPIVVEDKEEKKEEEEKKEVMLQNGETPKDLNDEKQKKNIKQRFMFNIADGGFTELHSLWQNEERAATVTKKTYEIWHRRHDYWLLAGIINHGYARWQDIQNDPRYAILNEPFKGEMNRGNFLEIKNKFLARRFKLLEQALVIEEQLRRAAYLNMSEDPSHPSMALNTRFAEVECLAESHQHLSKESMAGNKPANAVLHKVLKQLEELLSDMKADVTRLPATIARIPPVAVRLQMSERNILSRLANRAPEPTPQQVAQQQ
Sequence of UniProt Q5JTJ3 (Q5JTJ3 whole entry, looked up): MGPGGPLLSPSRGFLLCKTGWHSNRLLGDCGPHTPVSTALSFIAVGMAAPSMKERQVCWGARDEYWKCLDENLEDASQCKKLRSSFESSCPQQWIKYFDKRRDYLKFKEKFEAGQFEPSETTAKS

log2 fold change, inactive:
C9orf64 (UniProt Q5T6V5) 0.096
CELF2 isoform 3 (UniProt O95319) -0.027
CAMSAP1 isoform 3 (UniProt Q5T5Y3) -0.019
CNOT4 isoform 6 (UniProt O95628) 0.06
CSTF2 (UniProt P33240) 0.029
CBX5 (UniProt P45973) 0.029
CHD3 isoform 3 (UniProt Q12873) 0.01
CCDC9 (UniProt Q9Y3X0) -0.04
CHERP (UniProt Q8IWX8) -0.025
COQ9 (UniProt O75208) -0.043
CPQ (UniProt Q9Y646) -0.113
CD81 (UniProt P60033) -0.041
CDK6 (UniProt Q00534) 0.033
CHMP4C (UniProt Q96CF2) 0.067
CHAC2 (UniProt Q8WUX2) 0.04
CSNK2B (UniProt P67870) 0.075
CBR1 (UniProt P16152) 0.038
CRKL (UniProt P46109) 0.075
CHD4 isoform 2 (UniProt Q14839) -0.021
COA6 isoform 2 (UniProt Q5JTJ3) 0.068
CNDP2 (UniProt Q96KP4) 0.02
CETN2 (UniProt P41208) -0.003
CAMKK2 (UniProt Q96RR4) 0.093
